Laboratory results: PubChem BioAssay (NCATS)
Inconclusive results are not listed. Unmarked numbers belong to inactive results. Activity calls are given as the source filed them. Calls follow the shape of the dose curve; as a rule, active = well fitted inhibition curve with a large enough effect; inconclusive = small, poorly fitted or top-dose-only effect; inactive = flat fitted curve, though single readings scatter.
% is scaled to controls: 0 for no effect and ±100 for the full control effect; potency is read from the fitted curve at half-maximal effect.

System: not listed separately
Experiment: Drug repurposing screens with cells derived from glioblastoma tumor samples (AID 1345199); also: nearly all actives have a fitted effect of over 40% in size
Settings: GBM patient neurospheres viability, ATP luminescence, 48 h; at 45.9 µM (top of the series); tumour line B
Procedure, shortened: (§1)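 Four patient lines of CD133+ GBM neurospheres were screened at several concentrations; hits were retested in those lines plus three slower-growing GBM lines, using 48-hour treatment and ATP-based viability.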
With `COc1ccnc(CS(=O)c2nc3ccc(OC(F)F)cc3[nH]2)c1OC` (stereo not given) the activity, negative = cell killing was -25.5%. In the case of `O=C(CCCN1CCN(c2ccc(F)cc2)CC1)NC1c2ccccc2CSc2ccccc21` (stereo not given), the activity, negative = cell killing is reported as -21%. In the case of `O=C(Nc1cccc2c(=O)cc(-c3nn[nH]n3)oc12)c1ccc(OCCCCc2ccccc2)cc1`, the activity, negative = cell killing is reported as 1.64%.

Same assay, conditions: GBM patient neurospheres viability, ATP luminescence, 48 h; at 45.9 µM (top of the series); tumour line D
For `COc1ccnc(CS(=O)c2nc3ccc(OC(F)F)cc3[nH]2)c1OC` (stereo not given), the activity, negative = cell killing was -22.5%. Compound `O=C(CCCN1CCN(c2ccc(F)cc2)CC1)NC1c2ccccc2CSc2ccccc21` (stereo not given) has an activity, negative = cell killing of -27.4%. In the case of `O=C(Nc1cccc2c(=O)cc(-c3nn[nH]n3)oc12)c1ccc(OCCCCc2ccccc2)cc1`, the activity, negative = cell killing is reported as -5.85%.

System: astro (control astrocytes)
Experiment: as above
Settings: viability, ATP luminescence, 48 h; series mostly up to 45.9 µM; activity, negative = cell killing: at the top concentration
Procedure, shortened: as §1
For `COc1ccnc(CS(=O)c2nc3ccc(OC(F)F)cc3[nH]2)c1OC` (stereo not given), the “activity, negative = cell killing” value was -23.6%. With `O=C(CCCN1CCN(c2ccc(F)cc2)CC1)NC1c2ccccc2CSc2ccccc21` (stereo not given) the “activity, negative = cell killing” value was -25%. In the case of `O=C(Nc1cccc2c(=O)cc(-c3nn[nH]n3)oc12)c1ccc(OCCCCc2ccccc2)cc1`, the “activity, negative = cell killing” value is reported as -23.5%. For `COc1ccc(-c2nc3ccc(C4=NNC(=O)CC4C)cc3[nH]2)cc1` (stereo not given), the Potency was 11.2 µM (active).
